GRK2 inh = blocks RNA aptamer binding to human GRK2; P25098; 0.59% of 330,000 active; inhibition of aptamer binding, % at 10 µM; bead flow cytometry, FAM-aptamer displacement from GRK2; AID 488847;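 active = inhibition of aptamer binding above 40%, roughly 3 SD of noise, on plates passing a quality check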;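 note: median bead fluorescence of bound FAM aptamer so fluorescent compounds give negative values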
Target sequence (P25098 whole entry, looked up): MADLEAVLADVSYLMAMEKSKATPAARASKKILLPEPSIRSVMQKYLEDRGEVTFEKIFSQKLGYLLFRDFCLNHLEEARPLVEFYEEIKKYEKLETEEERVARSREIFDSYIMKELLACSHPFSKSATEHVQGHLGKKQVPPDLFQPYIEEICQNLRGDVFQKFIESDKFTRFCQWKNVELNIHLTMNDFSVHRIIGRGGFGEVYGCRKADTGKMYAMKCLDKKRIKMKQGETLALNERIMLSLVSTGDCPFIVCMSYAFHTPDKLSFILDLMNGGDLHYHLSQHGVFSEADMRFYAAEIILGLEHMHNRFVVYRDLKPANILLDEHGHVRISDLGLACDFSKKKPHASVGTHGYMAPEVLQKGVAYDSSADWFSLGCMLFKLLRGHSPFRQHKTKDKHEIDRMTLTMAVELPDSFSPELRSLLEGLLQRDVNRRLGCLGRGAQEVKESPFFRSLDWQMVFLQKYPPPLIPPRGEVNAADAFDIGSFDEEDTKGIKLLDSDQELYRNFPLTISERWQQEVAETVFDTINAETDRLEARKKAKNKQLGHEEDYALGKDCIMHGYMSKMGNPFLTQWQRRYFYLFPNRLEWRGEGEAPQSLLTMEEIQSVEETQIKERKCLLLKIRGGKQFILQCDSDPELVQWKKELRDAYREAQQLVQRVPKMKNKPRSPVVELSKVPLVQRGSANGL
Efflux pump mplx = antifungal efflux pump inhibition, Nile Red retention. S. cerevisiae Candida pump triplex. 0.44% of 330,000 active. inhibition, % at 10 µM;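 active = plate passing quality check with inhibition over a set limit, or well fluorescence over plate mean plus 4 SD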;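 note: Nile Red retained in pooled yeast measured as flow cytometry median fluorescence; 0% = buffer negative control and 100% = Enniatin B positive control; higher means more Nile Red kept so more efflux inhibition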
ATG4B inhibitor = ATG4B (human) cysteine protease inhibition | 0.51% of 340,000 active | ATG4B cleavage of LC3-PLA2, NBD-HPC fluorescence, 1 h | inhibition, % at 8.33 µM; in the data active = inhibition above about 40%
CR mimetic SO = yeast age-related superoxide inhibition as caloric restriction mimetic. S. cerevisiae aged cells, superoxide DHE fluorescence; active compounds read low. superoxide response (% of plate mean), % at 10 µM. 0.18% of 330,000 active;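 active = superoxide response under a set limit, about three screen SD below normal, cut at about 65% in these data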;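 note: yeast aged for seven days with compound at 30 °C before DHE staining; 100% = average MFI of all compound-treated wells on the plate with controls excluded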
Cmpd fluor yeast = compound fluorescence in yeast efflux pump counter-screen; shares compounds with Efflux pump mplx; S. cerevisiae AD/pABC3, flow cytometry; fluorescence ratio to DMSO, % at 10 µM; 4% of 1,700 active; AID 588517;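 active = fluorescence ratio to DMSO above its plate's cutoff, the plate mean ratio plus 5 SD, cut at about 210% in these data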;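 note: unstained yeast with no Nile Red so the signal is compound autofluorescence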
Mdr1 pump inh = inhibitors of Candida albicans Mdr1 efflux pump; shares compounds with Efflux pump mplx; S. cerevisiae AD/CaMDR1, Nile Red efflux, flow cytometry; inhibition, % at 10 µM; 1% of 1,700 active; AID 588518; in the data active = inhibition above about 26%;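 note: 0% = DMSO vehicle and 100% = reference inhibitor; higher means more Nile Red retained so more efflux inhibition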
CaCdr2 efflux inh = blocks the Candida albicans Cdr2 efflux pump in yeast | Nile Red retention ratio vs DMSO, % at 10 µM | S. cerevisiae AD/CaCDR2, Nile Red retention, flow cytometry | shares compounds with Efflux pump mplx | 4% of 1,700 active | AID 588520; in the data active = Nile Red retention ratio vs DMSO above about 190%;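 note: higher ratio means more blocking of Cdr2 efflux of the dye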
CaCdr1 efflux inh = blocks the Candida albicans Cdr1 efflux pump in yeast; shares compounds with Efflux pump mplx; S. cerevisiae AD/CaCDR1, Nile Red efflux, flow cytometry; inhibition, % at 10 µM; 1% of 1,700 active;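 active = inhibition above the screen-wide mean plus twice its standard deviation, cut at about 32% in these data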
* = called active by the depositor; / = no result given. Sampled rows, rich in hits. Any-hit rate of the full collection: about 1.6%.

SMILES	GRK2 inh	Efflux pump mplx	ATG4B inhibitor	CR mimetic SO	Cmpd fluor yeast	Mdr1 pump inh	CaCdr2 efflux inh	CaCdr1 efflux inh
CC(NC(=O)CCSCCC(=O)NC(C)c1ccccc1)c1ccccc1 (configuration not stated)	1	1.2*	-11	77	102	0	98	0
O=C(O)CCN1C(=O)/C(=C\c2ccncc2)SC1=S	3	0	0	111	/	/	/	/
CCOc1ccc(CCNC(=O)c2sc3nc4n(c(=O)c3c2C)CCC4)cc1	3	0	-8	91	/	/	/	/
COC(=O)c1c(NC(=O)c2ccco2)sc2c1CCN(C(C)=O)C2	3	1.1*	-1	97	97	0	106	0
CC(=O)Nc1ccc(C(=O)OCC(=O)NCc2ccccc2)cc1	2	0	-9	104	/	/	/	/
O=C(Cn1cnc2ccccc2c1=O)NCCCN1CCCC1=O	2	0	-5	103	/	/	/	/
CN1/C(=C\C=C2/SC(=S)NC2=O)C(C)(C)c2ccccc21	0	0.8*	-29	119	170	2	188	1
O=C(CSc1nnc(-c2ccccc2)n1Cc1ccccc1)NNC(=O)c1ccccc1O	0	0	5	92	/	/	/	/
CCCCOc1ccc(C(=O)NCC(=O)NC2CCCCC2)cc1	0	0	5	87	/	/	/	/
CN1CCN(C(=O)CSc2ccc(C(F)(F)F)cc2[N+](=O)[O-])CC1	/	14*	0	114	108	0	120	0
O=C(CN1c2cccc3cccc(c23)S1(=O)=O)NCCc1ccc(F)cc1	0	0	-9	81	/	/	/	/
Nc1ncnc2c1nc(N1CCCCC1)n2[C@@H]1O[C@H](CO)[C@@H](O)[C@H]1O	10	2.3*	-2	111	104	0	92	0
Cc1cc(NC(=O)CCC(=O)N(Cc2ccco2)C(C(=O)NC2CCCC2)c2ccccc2C)no1 (configuration not stated)	0	0	-8	98	85	0	90	0
O=C(c1nc2nc(-c3ccccc3)cc(C(F)(F)F)n2n1)N1CCOCC1	0	0	-2	105	/	/	/	/
CCOc1ccc(NC(=S)N2CCN(S(=O)(=O)c3ccc(C)cc3)CC2)cc1	0	0	4	96	/	/	/	/
CCc1ccc2[nH]c(O)c(N=Nc3nc(-c4ccccc4)cs3)c2c1	1	0.9*	1	108	105	0	91	0
Cc1ccc2c(C)c(C(=O)N(C)Cc3nccn3C)oc2c1C	1	0	-8	101	/	/	/	/
COc1ccc(C(=O)Nc2sc3c(c2C#N)CCN(C(C)=O)C3)cc1	4	0.8*	-3	116	99	0	90	0
O=C(Nc1ccc(Nc2ccccc2)cc1)C(Cl)Cl	0	20*	-4	104	118	0	112	0
COc1ccc2c(c1)OC[C@H]1[C@H]2N2C(=O)c3cc(OC)c(OC)cc3NC(=O)[C@@]2(C)[C@H]1c1ccccc1	0	48*	1	105	539*	79*	112	34*
CS(=O)(=O)N1CCN(C(=O)NC2CCCCC2)CC1	3	0	10	97	/	/	/	/
CC(C)C[C@@H](CN)NC(=O)c1nc[nH]c1C(=O)N[C@@H](CC(C)C)C(=O)CNC[C@H](C)NC(=O)c1nc[nH]c1C(=O)N[C@@H](CC(=O)O)C(=O)O	/	/	-7	/	/	/	/	/
O=C(COC(=O)CSc1ccc2ccccc2c1)NC1CCCC1	0	25*	-14	95	115	0	108	0
Cc1ccc(S(=O)(=O)Nc2ccc(-n3cnnn3)cc2)cc1	6	0.9*	-3	99	103	0	101	0
CCN(CC)c1ccc(/C=c2/sc3nnc(-c4ccccc4C)n3c2=O)cc1	0	0.6*	-3	115	215*	1	175	0
SMILES	GRK2 inh	Efflux pump mplx	ATG4B inhibitor	CR mimetic SO	Cmpd fluor yeast	Mdr1 pump inh	CaCdr2 efflux inh	CaCdr1 efflux inh
COc1ccc(NC(=S)NC2CC3CCC2C3)c(OC)c1 (configuration not stated)	0	0	-1	108	/	/	/	/
O=C(c1ccc(Cl)cc1)[C@@H]1[C@@H]2C(=O)N(c3ccc(Cl)cc3)C(=O)[C@@H]2C2c3ccccc3C=NN21 (some centres not stated)	2	0.6*	-4	116	113	0	89	0
Cn1cc([N+](=O)[O-])c(C(=O)Nc2sc3c(c2C#N)CCC3)n1	2	0	-5	109	111	0	129	0
O=C(CC1C(=O)NCCN1Cc1cccc(C(F)(F)F)c1)NCCc1cnccn1 (configuration not stated)	1	1	-9	105	/	/	/	/
Cc1ccc(OCC(=O)c2cc(C)c(C)cc2C)c([N+](=O)[O-])n1	1	0	2	93	/	/	/	/
CC(=O)N(C)c1ccc(NC(=S)NC(=O)/C=C/c2ccco2)cc1	0	0.6*	-2	92	106	0	98	0
COc1ccc(Cl)cc1C(=O)O/N=C(\N)c1ccc(Cl)cc1	4	6.5*	7	92	113	0	110	0
Cc1ccc(C(=O)NCC(=O)N(C)Cc2ccc(Cl)cc2Cl)s1	/	/	-4	/	/	/	/	/
Nc1ccc(C(=O)Nc2cccc(N)c2)cc1	3	0	-7	95	/	/	/	/
CCC1(c2ccccc2)NC(=O)N(CC(=O)N(C)Cc2ccccc2)C1=O (configuration not stated)	0	1.1*	0	98	99	0	112	0
CC(C)Cc1nc(C(N)=O)c2[nH]c(=O)n(-c3ccc(F)cc3)c2n1	0	0	0	106	/	/	/	/
COc1cc(/C=N/N2CCN(c3ccc(Cl)cc3)CC2)cc(OC)c1OC(C)=O	2	1.2*	2	87	89	0	108	0
CC(C)CC1NC(=O)N(CC(=O)NC2CCCc3ccccc32)C1=O (configuration not stated)	3	0	6	94	/	/	/	/
Cn1cccc1CNC(=S)Nc1ccccc1F	3	0	6	116	/	/	/	/
Cc1ccnn1Cc1cc(C(=O)O)c2ccccc2n1	2	0	-6	112	/	/	/	/
Cc1ccc(S(=O)(=O)N2CCN(CC3CC4C=CC3C4)CC2)cc1 (configuration not stated)	2	0	-4	95	/	/	/	/
